Hit rate of the full screen: of about 5,500 compounds, about 2,000 (36%) were called active. Inconclusive results (about 18%) are left out. Rule as the data show it: active = normalized growth mostly below about 0.91 (no sharp cut-off); inconclusive = no clear call, values can overlap the other calls; inactive = mostly above about 0.92. The list shows a part of the results.
Test: chemical genetic growth profiling, strain panel (AID 1159580);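 also: tested at 20 µM; growth read once vehicle control cultures reached saturation at 30 °C; 1 = growth at the plate median or of vehicle wells; lower values mean less growth of the strain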
Details: growth OD

Measured: normalized growth

O=C(CCCN1CC=C(n2c(=O)[nH]c3ccccc32)CC1)c1ccc(F)cc1
inactive: S. cerevisiae deletion strains, locus YJR075W, strain HOC1, stronger effect = lower value 0.98 | S. cerevisiae deletion strains, locus YKL009W, strain mrt4, stronger effect = lower value 0.939 | S. cerevisiae deletion strains, locus YKL068W, stronger effect = lower value 0.989 | S. cerevisiae deletion strains, locus YKL085W, strain MDH1 (second series), stronger effect = lower value 0.994 | S. cerevisiae deletion strains, locus YKL085W, strain MDH1, stronger effect = lower value 0.994 | S. cerevisiae deletion strains, locus YKL160W, strain elf1, stronger effect = lower value 0.977 | S. cerevisiae deletion strains, locus YKL190W, strain CNB1, stronger effect = lower value 0.99 | S. cerevisiae deletion strains, locus YKR001C, strain vps1, stronger effect = lower value 0.981 | S. cerevisiae deletion strains, locus YKR026C, strain gcn3, stronger effect = lower value 0.948 | S. cerevisiae deletion strains, locus YKR091W, strain srl3, stronger effect = lower value 0.967 | S. cerevisiae deletion strains, locus YLL001W, strain dnm1, stronger effect = lower value 0.957 | S. cerevisiae deletion strains, locus YLL026W, stronger effect = lower value 0.968 | S. cerevisiae deletion strains, locus YLL041C, strain sdh2, stronger effect = lower value 0.988 | S. cerevisiae deletion strains, locus YLR027C, strain aat2, stronger effect = lower value 0.979 | S. cerevisiae deletion strains, locus YLR039C, strain RIC1, stronger effect = lower value 0.969 | S. cerevisiae deletion strains, locus YLR058C, strain SHM2, stronger effect = lower value 0.967 | S. cerevisiae deletion strains, locus YLR102C, strain apc9, stronger effect = lower value 0.989 | S. cerevisiae deletion strains, locus YLR113W, strain HOG1, stronger effect = lower value 0.971 | S. cerevisiae deletion strains, locus YLR221C, strain rsa3, stronger effect = lower value 0.976 | S. cerevisiae deletion strains, locus YLR258W, strain gsy2, stronger effect = lower value 0.987 | S. cerevisiae deletion strains, locus YLR262C, strain YPT6 (second series), stronger effect = lower value 0.954 | S. cerevisiae deletion strains, locus YLR262C, strain YPT6, stronger effect = lower value 0.942 | S. cerevisiae deletion strains, locus YLR268W, strain sec22, stronger effect = lower value 1.05 | S. cerevisiae deletion strains, locus YLR320W, strain mms22, stronger effect = lower value 0.986 | S. cerevisiae deletion strains, locus YLR330W, strain CHS5, stronger effect = lower value 0.986 | S. cerevisiae deletion strains, locus YLR342W, strain FKS1 (second series), stronger effect = lower value 0.944 | S. cerevisiae deletion strains, locus YLR342W, strain FKS1, stronger effect = lower value 0.974 | S. cerevisiae deletion strains, locus YLR357W, strain rsc2, stronger effect = lower value 0.951 | S. cerevisiae deletion strains, locus YLR370C, strain arc18, stronger effect = lower value 0.972 | S. cerevisiae deletion strains, locus YLR371W, strain rom2, stronger effect = lower value 0.949 | S. cerevisiae deletion strains, locus YLR384C, strain iki3, stronger effect = lower value 0.961 | S. cerevisiae deletion strains, locus YLR418C, strain cdc73, stronger effect = lower value 0.968 | S. cerevisiae deletion strains, locus YML016C, strain PPZ1, stronger effect = lower value 0.987 | S. cerevisiae deletion strains, locus YML032C, strain rad52, stronger effect = lower value 0.993 | S. cerevisiae deletion strains, locus YML120C, strain ndi1, stronger effect = lower value 1 | S. cerevisiae deletion strains, locus YML124C, strain tub3, stronger effect = lower value 0.975 | S. cerevisiae deletion strains, locus YMR058W, strain fet3, stronger effect = lower value 0.99 | S. cerevisiae deletion strains, locus YMR078C, strain ctf18, stronger effect = lower value 0.979 | S. cerevisiae deletion strains, locus YMR125W, strain sto1, stronger effect = lower value 0.944 | S. cerevisiae deletion strains, locus YMR129W, stronger effect = lower value 0.987 | S. cerevisiae deletion strains, locus YMR205C, strain PFK2, stronger effect = lower value 0.951 | S. cerevisiae deletion strains, locus YMR223W, strain ubp8, stronger effect = lower value 0.955 | S. cerevisiae deletion strains, locus YMR231W, strain pep5, stronger effect = lower value 0.979 | S. cerevisiae deletion strains, locus YMR263W, strain SAP30, stronger effect = lower value 0.987 | S. cerevisiae deletion strains, locus YMR307W, strain GAS1, stronger effect = lower value 0.974 | S. cerevisiae deletion strains, locus YNL067W, strain RPL9B, stronger effect = lower value 0.999 | S. cerevisiae deletion strains, locus YNL071W, strain lat1, stronger effect = lower value 0.982 | S. cerevisiae deletion strains, locus YNL128W, strain TEP1, stronger effect = lower value 0.98 | S. cerevisiae deletion strains, locus YNL153C, strain GIM3, stronger effect = lower value 0.985 | S. cerevisiae deletion strains, locus YNL183C, strain NPR1, stronger effect = lower value 0.925 | S. cerevisiae deletion strains, locus YNL209W, strain ssb2, stronger effect = lower value 0.975 | S. cerevisiae deletion strains, locus YNL233W, strain BNI4, stronger effect = lower value 0.992 | S. cerevisiae deletion strains, locus YNL248C, strain rpa49, stronger effect = lower value 0.981 | S. cerevisiae deletion strains, locus YNL250W, strain rad50, stronger effect = lower value 0.971 | S. cerevisiae deletion strains, locus YNL271C, strain bni1, stronger effect = lower value 0.995 | S. cerevisiae deletion strains, locus YNL298W, strain CLA4, stronger effect = lower value 0.982 | S. cerevisiae deletion strains, locus YNL307C, strain MCK1, stronger effect = lower value 0.968 | S. cerevisiae deletion strains, locus YNL322C, strain KRE1 (second series), stronger effect = lower value 0.984 | S. cerevisiae deletion strains, locus YNL322C, strain KRE1, stronger effect = lower value 0.987 | S. cerevisiae deletion strains, locus YNR049C, strain mso1, stronger effect = lower value 0.972 | S. cerevisiae deletion strains, locus YNR052C, strain pop2, stronger effect = lower value 0.992 | S. cerevisiae deletion strains, locus YOL006C, strain TOP1, stronger effect = lower value 0.996 | S. cerevisiae deletion strains, locus YOL012C, strain htz1 0.899 | S. cerevisiae deletion strains, locus YOL147C, strain pex11, stronger effect = lower value 0.991 | S. cerevisiae deletion strains, locus YOR001W, strain rrp6, stronger effect = lower value 0.955 | S. cerevisiae deletion strains, locus YOR061W, strain CKA2, stronger effect = lower value 0.97 | S. cerevisiae deletion strains, locus YOR070C, strain gyp1, stronger effect = lower value 0.99 | S. cerevisiae deletion strains, locus YOR080W, strain dia2, stronger effect = lower value 0.963 | S. cerevisiae deletion strains, locus YOR083W, strain WHI5, stronger effect = lower value 0.978 | S. cerevisiae deletion strains, locus YOR106W, strain vam3, stronger effect = lower value 0.933 | S. cerevisiae deletion strains, locus YOR136W, strain idh2, stronger effect = lower value 0.983 | S. cerevisiae deletion strains, locus YOR144C, strain elg1, stronger effect = lower value 0.988 | S. cerevisiae deletion strains, locus YOR184W, strain ser1, stronger effect = lower value 0.967 | S. cerevisiae deletion strains, locus YOR231W, strain MKK1, stronger effect = lower value 0.992 | S. cerevisiae deletion strains, locus YOR265W, strain rbl2, stronger effect = lower value 0.981 | S. cerevisiae deletion strains, locus YOR270C, strain vph1, stronger effect = lower value 0.956 | S. cerevisiae deletion strains, locus YOR290C, strain snf2, stronger effect = lower value 0.98 | S. cerevisiae deletion strains, locus YOR316C, strain cot1, stronger effect = lower value 0.98 | S. cerevisiae deletion strains, locus YPL051W, strain arl3, stronger effect = lower value 0.98 | S. cerevisiae deletion strains, locus YPL055C, strain LGE1, stronger effect = lower value 0.955 | S. cerevisiae deletion strains, locus YPL078C, strain atp4, stronger effect = lower value 0.949 | S. cerevisiae deletion strains, locus YPL106C, strain sse1, stronger effect = lower value 0.967 | S. cerevisiae deletion strains, locus YPL240C, strain hsp82, stronger effect = lower value 0.979 | S. cerevisiae deletion strains, locus YPL241C, strain CIN2, stronger effect = lower value 0.992 | S. cerevisiae deletion strains, locus YPL256C, strain CLN2, stronger effect = lower value 0.991 | S. cerevisiae deletion strains, locus YPR119W, strain clb2, stronger effect = lower value 0.989 | S. cerevisiae deletion strains, locus YPR141C, strain kar3, stronger effect = lower value 0.973 | S. cerevisiae deletion strains, locus YPR163C, strain tif3, stronger effect = lower value 0.989 | S. cerevisiae deletion strains, locus YPR167C, strain met16, stronger effect = lower value 0.991 | S. cerevisiae deletion strains, strain wtn01, stronger effect = lower value 0.991 | S. cerevisiae strains, strain wild type, stronger effect = lower value 0.979

— PubChem BioAssay AID1159580 (chemical genetic matrix, 2015)
